# From PubChem BioAssay AID720603 (Broad Institute, 2013)
# Entries with a potency or affinity are not part of this list. Records with an inconclusive call do not appear. Activity calls are given as the source filed them.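 How the source made its calls: active means every test run gave an active call, each with a potency at or below twice the top valid dose; inconclusive means test runs disagree, or curve fits are weak or unclear; inactive means every test run inactive, including wrong-way signal.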
# Assay: C2C12 myoblast ATP-based viability loss, dose response, cytotoxicity control for HRAS target identification, cell-based, CellTiter-Glo ATP luminescence, 8/24/48 h, dry powder (AID 720603)
smiles,measurement,value
Cc1onc(C(=O)N2CCN(C(c3ccncc3)c3ccncc3)CC2)c1[N+](=O)[O-],outcome,inactive
